# In the library only some 15% were active in any assay of this set; here they are far more common.
# ALOX12 inh: ALOX12 (human) lipoxygenase inhibition; P18054; Potency, µM (series often up to 108 µM), for inactives: at the top dose activity change, negative = inhibition, hits mostly inhibitors; hit rate 1.1% among 580,000; purified 12hLO, xylenol orange hydroperoxide absorbance
#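 Hydroperoxide product was detected by ferrous iron/xylenol orange as the 573 to 405 nm absorbance ratio. Arachidonic acid at 40 uM (final) was turned over for 30 min at room temperature by 150 nM human 12hLO, pH 7.0 Hepes buffer, after 15 min compound preincubation.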
# ELG1 DNA repair: blocks ELG1-dependent DNA repair in HEK293T cells; HEK293T ELG1-luciferase reporter, luminescence, 16 h; DNA damage induced by 5-fluorouridine; Potency, µM (series often up to 46.1 µM), for inactives: at the top dose activity change, negative = inhibition, actives largely listed as inhibitors; hit rate 2.3% among 330,000; AID 504467; note: nearly all actives have a fitted effect of over 55% in size
#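 HEK293T cells expressing luciferase-tagged ELG1 (2,000/well) received 5-Fluorouridine plus compound or DMSO for 16 hr at 37 °C. Luciferase was read by ONE-Glo luminescence after 30 min at room temperature.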
# DT40 TDP1 CPT: DT40-hTDP1 cell growth loss with CPT; hit rate 12% among 420,000; Potency, µM (titrated, usually from 46.2 µM), without a hit: at the top dose activity change, negative = growth inhibition, hits mostly inhibitors; chicken DT40 Tdp1-/-;hTDP1 cells + 20 nM CPT, ATP luminescence, 48 h; note: nearly all actives have a fitted effect of over 55% in size
#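 Cell growth measured by CellTiter-Glo luminescence after a minimum 48 h, 37 C compound exposure with 20 nM CPT in Tdp1-knockout DT40 cells stably expressing hTDP1, seeded 400/well; qHTS titration format.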
# TDP1 cell noCPT: qHTS for Inhibitors of human tyrosyl-DNA phosphodiesterase 1 (TDP1): qHTS in cells in absence of CPT. DT40 Tdp1-/- hTDP1 cells, no CPT, ATP luminescence, 48 h. Potency, µM (doses to about 46.2 µM), inactives show at the highest dose activity change, negative = growth inhibition, actives largely listed as inhibitors. hit rate 15% among 420,000. AID 686978, 2013; note: nearly all actives have a fitted effect of over 55% in size
#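 Cells were dispensed at 400 per well, compounds added by pin tool, plates incubated ≥48 hr at 37 °C, then CellTiter-Glo added for 30 min at room temperature before luminescence reading. Line: DT40 Tdp1-/- complemented with hTDP1; camptothecin omitted.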
# RORgamma inh: blocks mouse ROR gamma transcriptional activity; Drosophila S2 Gal4-RORgamma UAS-luciferase reporter, 20 h; P51450; hit rate 5.4% among 310,000; AID 2551; Potency, µM (highest dose often 53.6 µM), for the others: at the highest dose activity change, negative = inhibition, usual class: inhibitors; note: nearly all actives have a fitted effect of over 60% in size
# Target sequence (P51450 whole entry, looked up, the tested form may be a part): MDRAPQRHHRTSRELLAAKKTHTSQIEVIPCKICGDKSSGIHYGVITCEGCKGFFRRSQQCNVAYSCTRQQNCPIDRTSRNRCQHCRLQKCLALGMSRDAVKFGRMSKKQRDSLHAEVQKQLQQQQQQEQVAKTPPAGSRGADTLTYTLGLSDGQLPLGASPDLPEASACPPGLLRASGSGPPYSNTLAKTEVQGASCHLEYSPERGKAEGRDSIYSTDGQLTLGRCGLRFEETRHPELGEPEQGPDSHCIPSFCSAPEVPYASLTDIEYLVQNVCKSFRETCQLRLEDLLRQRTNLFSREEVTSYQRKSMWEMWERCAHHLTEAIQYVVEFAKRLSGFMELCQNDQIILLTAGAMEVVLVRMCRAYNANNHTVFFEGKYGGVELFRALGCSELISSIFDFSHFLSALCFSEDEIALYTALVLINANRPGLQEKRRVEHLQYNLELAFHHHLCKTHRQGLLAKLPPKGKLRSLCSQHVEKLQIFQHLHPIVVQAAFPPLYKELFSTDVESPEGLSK
#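 Stably transfected Drosophila Schneider cells are the test system, with ROR gamma fused to Gal4 and luciferase under UAS control; luminescence is read after 20 hr of 700 uM copper sulfate induction at ambient temperature.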
# Gal4-VP16 FLuc: inhibits Gal4-VP16 luciferase reporter, ROR gamma counter-screen; Potency, µM (doses to about 53.6 µM), for the others: at the highest dose activity, negative = inhibition, most hits filed as inhibitors; AID 2546; Drosophila S2 Gal4-VP16 UAS-luciferase, luminescence, 20 h; hit rate 3.5% among 310,000;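 note: Gal4-VP16 expression switched on by copper sulfate through the metallothionein promoter; nearly all actives have a fitted effect of over 50% in size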
# Numbers without * were called inactive; ? = inconclusive; / = no result shown; [ ] = another dose, or the depositor's remark. Calls come from the whole dose curve; as a rule, active = well fitted curve in the direction sought with a large enough effect; inconclusive = small, poorly fitted or top-dose-only effect, or another doubt; inactive = no such curve, though single readings can be large; an effect the other way counts as inactive or inconclusive. % is set by controls: 0 for no effect and ±100 for the full control effect; potency is the fitted concentration of half-maximal effect.
SMILES,ALOX12 inh,ELG1 DNA repair,DT40 TDP1 CPT,TDP1 cell noCPT,RORgamma inh,Gal4-VP16 FLuc
O=C(c1ccc(-c2ccccc2)cc1)N1CCN(c2ccccc2F)CC1,-8%,3%,-11%,1%,-2%,-1%
Cc1cccc(OCC2Cn3c(nc4c3c(=O)[nH]c(=O)n4C)O2)c1 (configuration not stated),-30%,?,?,10µM*,11%,-1%
O=C1Cc2ccccc2C(=O)N1c1ccc(F)cc1Cl,?,-1%,?,16µM*,9%,-21%
CC(NNC(=S)N1CCN(c2ccccn2)CC1)c1nccc2ccccc12 (configuration not stated),?,/,0.0092µM*,0.018µM*,/,/
Cc1cc(NC(=O)COC(=O)c2cc3c(F)cccc3s2)no1,2%,/,/,/,/,/
COCC(C)n1c(C)cc(C(=O)Cn2cnc3c2c(=O)n(C)c(=O)n3C)c1C (configuration not stated),-24%,/,/,/,/,/
O=C(CC1CCCC1)N1CCC(Cc2nc(-c3ccc(F)cc3)no2)CC1,31%,/,/,/,/,/
Cc1cc(NC(=O)NC(=O)c2ccc(F)cc2F)n[nH]1,0%,?,1%,?,8.9µM*,?
CCCN(CC(=O)Nc1ccc(-c2ccccc2)cc1)Cc1nnc(-c2ccco2)o1,29%,/,/,/,/,/
COCCCN(Cc1cc(OC)c(OC)c(OC)c1)C(=S)Nc1cccc(Cl)c1,-18%,/,?,9.2µM*,/,/
COc1ccc(/C=N/NC(=O)c2cc3cc(OC)c(OC)cc3[nH]2)cc1,7%,-28%,?,-24%,32%,-8%
CCOC(=O)/C(C#N)=C/c1c(N2CCN(C)CC2)nc2ccccn2c1=O,0%,-2%,5%,-14%,3%,10%
Cc1ccc(N2C(=O)c3cccc4c(Oc5ccccc5[N+](=O)[O-])ccc(c34)C2=O)c(C)c1,-4%,?,10µM*,6.5µM*,16%[10 µM],-12%
c1ccc(CNc2nc3ccccc3[nH]2)cc1,11%,?,?,18µM*,?,-21%
O=C(OCc1ccccc1)N1CCC2CC1c1cc(-c3ccccc3)ccc12 (configuration not stated),-25%,/,?,23µM*,/,/
Cc1ccc(S(=O)(=O)/N=C2/C=C(Sc3ncn[nH]3)C(=O)c3ccccc32)c(C)c1,/,21µM*,/,/,11µM*,5µM*
COc1cccc(C2CC(=O)Nc3nc(N)sc32)c1OCc1ccc(F)cc1 (configuration not stated),2µM*,/,/,/,/,/
O=C1CC(c2ccccc2)N(C(=O)C2CC2)CCCN(C(=O)NCCc2ccccc2)CCN1 (configuration not stated),30%,/,/,/,/,/
Cc1ncc(CO)c(/C=N/NC(=O)c2cc(O)c(O)c(O)c2)c1O,/,9%,/,/,-3%,0%
CCOc1cc(-c2sc(Nc3ccc(CC)cc3)n[n+]2-c2ccccc2)ccc1OC,?,?,16µM*,18µM*,/,/
COc1ccc(-c2nnc(SC(C(=O)N3CCOCC3)c3ccccc3)n2C)cc1 (configuration not stated),-13%,/,/,/,/,/
Cc1ccc(Sc2ncnc(N)c2[N+](=O)[O-])cc1,-23%,?,-26%,?,-41%,2%
CS(=O)(=O)c1ccc(C(=O)N(Cc2ccccc2)c2ccccc2)cc1,?,2%,?,?,1%,1%
COc1ccc(S(=O)(=O)NC[C@@H]2C=C(C)[C@H](CC(=O)NCc3ccc(C#N)cc3)C[C@H]2C(C)C)cc1,35µM*,/,/,/,/,/
COc1ccc(-c2cc(C(F)(F)F)nc(S(=O)(=O)CCC(=O)N3CCOCC3)n2)cc1,35%,?,6.5µM*,12µM*,8.9µM*,?
SMILES,ALOX12 inh,ELG1 DNA repair,DT40 TDP1 CPT,TDP1 cell noCPT,RORgamma inh,Gal4-VP16 FLuc
COc1ccccc1NC1=C(Cl)C(=O)N(c2ccccc2)C1=O,-13%,5%,7%,3%,?,12%
O=[N+]([O-])c1ccc(Nc2nc(NCCN3CCOCC3)nc(Nc3ccc(Cl)cc3)n2)cc1,/,/,14µM*,10µM*,/,/
COc1ccccc1N1CCN(C(=O)C[C@@H]2O[C@H](CNC(=O)c3ccc(N(C)C)cc3)[C@@H](O)[C@H]2O)CC1,-32%,/,/,/,/,/
Cc1cc(C)cc(C(=O)NCc2nnc3c(-c4nc(C)no4)cccn23)c1,56%,/,/,/,/,/
COc1cc(/C=C\C(=O)N2CCC=CC2=O)cc(OC)c1OC,/,/,/,/,5µM*,5µM*
CCN(CC)c1ccc(S(=O)(=O)N2CCOCC2)cc1NC(=O)C1CC1,196%,-1%,-3%,-13%,/,/
O=C(NCC1CCCO1)C(c1ccc(F)cc1)N(CC1CCCO1)C(=O)c1ccc(-c2ccccc2)[nH]1 (configuration not stated),-10%,3%,-11%,?,?,-1%
O=C(CN1CCCCC1)Nc1ccc(S(=O)(=O)c2ccc(NC(=O)CN3CCCCC3)cc2)cc1,2%,/,16µM*,13µM*,/,/
O=C(Nc1ccccc1)N1CCCN(CCc2ccncc2)CC1,80%,/,/,/,/,/
Cc1ccc(C(=O)NC(C)CCc2ccccc2)cc1S(=O)(=O)N1CCOCC1 (configuration not stated),61%,18µM*,?,?,/,/
CCOc1ccc(NC(=O)c2nc3ccccc3nc2N(CC)CC)cc1,0%,/,/,/,/,/
COc1cc(C(C)=O)ccc1OCCN1CCC(Cc2ccccc2)CC1,?,5%,?,?,-4%,-8%
O=C1CC(Nc2ccccc2)C(=O)N1c1ccc(N2CCOCC2)cc1 (configuration not stated),0%,?,-18%,-3%,-2%,-13%
O=C(Nc1nc(COc2ccccc2)cs1)C1CCC1,10%,?,23µM*,16µM*,?,?
CCCc1c(-c2ccc(F)cc2)ncn1Cc1ccccc1OC,-75%,/,1.6µM*,2.1µM*,/,/
COC(=O)c1ccc(Cn2nc(-c3cc(C)ccc3C)ccc2=O)cc1,15%,-16%,-28%,?,16%,-10%
COc1cc(OC)c(NC(=O)C2CCN(S(=O)(=O)c3c(C)noc3/C=C/c3c(C)cc(C)cc3C)CC2)cc1Cl,-19%,/,-3%,-19%,/,/
O=C(Cc1ccc(S(=O)(=O)N2CCOCC2)s1)Nc1ccc(S(=O)(=O)N2CCCCC2)cc1,/,?,18µM*,?,/,/
CC(=O)c1ccc(NC(=O)CCc2c(C)nc3cc(-c4ccc(Cl)cc4)nn3c2C)cc1,0%,/,?,6.5µM*,/,/
COc1ccc(C(=O)N2N=C(c3ccccc3)CC2(O)C(F)(F)F)cc1 (configuration not stated),-12%,?,-82%,-16%,16µM*,7%[10 µM]

# Bioassay records from PubChem BioAssay.
